# Like-named read-outs stand apart in the source and are kept apart here. About 3,200 (25%) of roughly 13,000 compounds showed an effect of 50% or more. The list shows a part of the results.
# Test system: P. falciparum stage V gametocytes
# Parameters: BacTiter-Glo ATP luminescence viability of purified stage V gametocytes in 384-well plates, per cent inhibition versus DMSO
# Settings: 48 h, 5 µM, inhibitor
SMILES,% Inhibition [%],% Inhibition (% Inhibition) [%]
CC(C)CCn1c(Sc2ccc(C#N)c([N+](=O)[O-])c2)nnc1-c1ccccc1Cl [TCMDC-135615],17.65,
COc1cc(NC(=O)Nc2ccc(Br)cc2C(=O)Nc2ccc(Br)cc2)cc(OC)c1OC [TCMDC-139733],85.99,
CCN(CC)CCCNCc1ccc(-c2ccc(C(F)(F)F)cc2)cc1 [TCMDC-141087],65.86,
CC(=O)c1ccc(NC(=O)CSc2nc(-c3ccccc3Cl)ns2)cc1 [TCMDC-124545],-8.871,
O=C(C=Cc1ccccc1C(F)(F)F)NC1CCC(CN2CCC(c3c[nH]c4ccccc34)CC2)CC1 (stereo not drawn) [TCMDC-139915],,18.99
Cc1onc(-c2c(Cl)cccc2Cl)c1C(=O)N1CCc2cc3nccc(N4CCN5CCC[C@H]5C4)c3cc21 [TCMDC-140048],3.329,
Cc1ccc(F)cc1S(=O)(=O)NCC(C)c1ccc(NC(=O)Nc2cccc(F)c2)cc1 (stereo not drawn) [TCMDC-136380],-32.92,
Cc1ccc(/C=C/C(=O)NC2CCC(N3CCC(c4ccccc4C)CC3)CC2)cc1C (stereo not drawn) [TCMDC-133526],-66.55,
COc1ccc2nc(Nc3nc(-c4ccccn4)cs3)sc2c1 [TCMDC-125541],1.427,
COc1cc(NC(=O)N2CCc3ccc(OCCN4CCCCC4)cc32)cc(C(F)(F)F)c1 [TCMDC-140249],14.65,
COc1ccc(C2C(C(=O)Nc3cc(Cl)c(OC)cc3OC)c3ccccc3C(=O)N2C)cc1 (stereo not drawn) [TCMDC-123596],80.19,
O=C(Cn1c(CCc2cccc(F)c2F)nc(=O)c2ccccc21)N(Cc1ccc(-c2ccc(C(F)(F)F)cc2)cc1)C1CCN(C2CCSCC2)CC1 [TCMDC-136609],103.4,
COc1ccc2ncc(F)c(NC(=O)C3CCC(NCc4cc5cc(F)cc(F)c5[nH]4)CC3)c2n1 (stereo not drawn) [TCMDC-136455],25.24,
O=C(/C=C/c1ccc(Cl)c(Cl)c1)NC1CCC(N2CCC(c3c[nH]c4ccc(O)cc34)CC2)CC1 (stereo not drawn) [TCMDC-139812],98.54,
Cc1ccccc1C1CCN(c2ncc(C(=O)Nc3ccccc3)cc2Cl)CC1 [TCMDC-134630],-30.75,
Cc1ccc(F)c(OCC2CCN(c3ncc(C(=O)NC4CC4)cc3Cl)CC2)c1 [TCMDC-134038],21.14,
CN(CC(=O)Nc1cc(C(F)(F)F)ccc1-n1cncn1)Cc1ccc2ccccc2c1 [TCMDC-125257],-1.841,
Cc1cc(-c2ccc3c(c2)CC[C@@H](N[C@@H](C)c2ccccc2)C3)cnc1N [TCMDC-138130],26.54,
O=C1Nc2cccc3c2C1(CCCCCN1CC=C(c2c[nH]c4ccccc24)CC1)CCC3 (stereo not drawn) [TCMDC-140570],20.32,
O=C(/C=C/c1ccccc1O)NC1CCC(CN2CCC(c3c[nH]c4ccccc34)CC2)CC1 (stereo not drawn) [TCMDC-139705],,20.65
CN1CCN(S(=O)(=O)c2cccc(Nc3nccc(N(C)c4ccc5c(c4)nc(NC(=O)c4cccs4)n5C)n3)c2)CC1 [TCMDC-134378],79.98,
CCn1c(CN2CCC(C)CC2)nc2cc(NC(=O)c3cccs3)ccc21 [TCMDC-124730],-26.92,
O=C(/C=C/c1c(Cl)cccc1Cl)NC1CCC(CN2CCC(c3c[nH]c4ccncc34)CC2)CC1 (stereo not drawn) [TCMDC-140220],108.5,
CCOC(=O)c1cccc(N/C(N)=N/c2nc(C)cc(NCCc3ccccc3)n2)c1 [TCMDC-138372],76.13,
CCc1c[nH]c2c(N3CCCS3(=O)=O)cc(C(=O)N[C@@H](Cc3ccccc3)[C@H](O)CNC(C)(C)c3cccc(C(F)(F)F)c3)cc12 [TCMDC-135172],20.21,
Oc1ccc(CCNc2nc(NCc3ccccc3-c3ccc(C(F)(F)F)cc3)nc(N3CCNCC3)n2)cc1 [TCMDC-138323],-0.8501,

SMILES,% Inhibition [%],% Inhibition (% Inhibition) [%]
O=C(C=Cc1ccccc1Br)NC1CCC(CN2CCC(c3c[nH]c4ccccc34)CC2)CC1 (stereo not drawn) [TCMDC-139905],,19.58
COc1cc(Nc2nc(N)c3cc(OC)c(OC)cc3n2)cc(OC)c1.Cl [TCMDC-131884],-87.65,
CCN(CC)C(=NC(=N)Nc1ccc(Cl)cc1)NCCCCCCCCNC(=NC(=N)Nc1ccc(Cl)cc1)N(CC)CC [TCMDC-131812],116.8,
CN(C)CCCNCc1ccc(-c2ccc(CNCCOc3ccccc3)cc2)cc1 [TCMDC-141457],91.94,
CC(C)(C)OC(=O)N[C@@H](CS(=O)(=O)CCN=C(N)COCc1ccccc1)C(=O)OC(C)(C)C [TCMDC-138107],24.21,
O=C(Nc1ccc2c(c1)OCO2)NC1CCN(c2ccnc(NCc3ccc(F)cc3)n2)CC1 [TCMDC-133635],26.57,
Oc1ccc(CN2Cc3ccccc3OC3(CCN(Cc4c[nH]c5cnccc45)CC3)C2)cc1 [TCMDC-133377],0.4377,
COc1ccc(NC(=O)[C@H](CC(C)C)Nc2cc(C)nc(NCCc3cccs3)n2)cc1 [TCMDC-134875],-27.08,
COc1ccc(C2C(C(=O)Nc3cc(C)ccc3OC)c3ccccc3C(=O)N2C)cc1 (stereo not drawn) [TCMDC-123595],25.42,
CCc1cccc(NC(=O)/C=C/c2ccc3c(c2)CN(C)CC3)c1 [TCMDC-139241],27.65,
O=C(C=Cc1cccc(Cl)c1Cl)NC1CCC(CN2CCC(c3c[nH]c4ccccc34)CC2)CC1 (stereo not drawn) [TCMDC-139920],,-3.877
O=C(/C=C/c1ccc(Cl)c(Cl)c1)NCCCCCN1CCCN(C(=O)Nc2cc(Cl)cc(Cl)c2)CC1 [TCMDC-135760],-3.132,
O=C(C=Cc1ccccc1C(F)(F)F)NC1CCC(CN2CCC(c3c[nH]c4ccccc34)CC2)CC1 (stereo not drawn) [TCMDC-139903],,54.81
O=C(C=Cc1ccccc1Br)NC1CCC(CN2CCC(c3c[nH]c4ccccc34)CC2)CC1 (stereo not drawn) [TCMDC-139917],,13.62
O=C(/C=C/c1ccccc1O)NC1CCC(CN2CCC(c3c[nH]c4ccccc34)CC2)CC1 (stereo not drawn) [TCMDC-139720],,84.95
O=C(/C=C/c1ccccc1Cl)NC1CCC(CN2CCC(c3c[nH]c4ccccc34)CC2)CC1 (stereo not drawn) [TCMDC-139714],,34.23
COc1cc(Cc2cnc(N)nc2N)cc(OCCCS(=O)(=O)O)c1OC [TCMDC-137357],-4.274,
NCc1ccc(-c2cccc(CNC3CCN(Cc4ccccc4)CC3)c2)cc1 [TCMDC-140478],84.33,
O=C(/C=C/c1cccc(Cl)c1)NCCCCCN1CCC(c2c[nH]c3ccccc23)CC1 [TCMDC-139211],97.27,
Cc1ccc(NC(=O)Nc2ccc(Cl)cc2)cc1-c1cccc(C(=O)Nc2ccc(F)cc2)c1 [TCMDC-133591],-12.79,
CN(C)c1ccc(-c2ccc(C(=O)NC3CCN(Cc4cccc(C(F)(F)F)c4)CC3)s2)cc1 [TCMDC-134365],-28.78,
COC(=O)c1cccc(CNCc2ccc(-c3ccc(-c4nc5cccc(C)c5[nH]4)cc3)cc2)c1.O=C(O)C(F)(F)F [TCMDC-132957],77.27,
O=C(NC1CCCCC1)c1csc(C2CCCN(C(=O)c3ccc(O)c(-c4cccc(C(F)(F)F)c4)c3)C2)n1 (stereo not drawn) [TCMDC-140156],5.189,
O=C(/C=C/c1cccc(OC(F)(F)F)c1)NCCCCCN1CCC(c2c[nH]c3ccccc23)CC1 [TCMDC-139190],-40.78,
O=C(/C=C/c1ccccc1Cl)NC1CCC(CN2CCC(c3c[nH]c4ccccc34)CC2)CC1 (stereo not drawn) [TCMDC-139699],,83.67
